Source: PubChem (National Center for Advancing Translational Sciences (NCATS))
NIH3T3 tox = Cytotoxic Profiling in NIH 3T3 Cell Line of Diverse Libraries Using Quantitative High-Throughput Screening; NIH 3T3 viability, CellTiter-Glo ATP luminescence, 48-72 h; AID 1345082, 2018; Potency, µM (highest dose often 96.7 µM), most hits filed as inhibitors; actives 4.3% (n = 94,000); note: nearly all actives have a fitted effect of over 55% in size
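Cytotoxicity is measured as loss of cellular ATP: NIH 3T3 cells (400/well) are exposed to compound for 48 or 72 hr at 37 °C, then CellTiter-Glo luminescence is imaged after 10 min at room temperature.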
FLuc inh = Firefly luciferase inhibition profiling of diverse chemical library using quantitative high-throughput screening; Luciferin 4-monooxygenase (Photinus pyralis), P08659; purified P. pyralis luciferase, luminescence, biochemical; Potency, µM (titrated, usually from 115 µM), usual class: inhibitors; actives 2.5% (n = 76,000); note: nearly all actives have a fitted effect of over 65% in size
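Biochemical qHTS: compound (6-point titration) added to 10uM D-luciferin plus 10uM ATP in Tris acetate pH 7.5 buffer with Mg, Tween-20 and BSA, then purified enzyme at 10nM; light output imaged.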
HEK293 viab = GF-AFC viability counterscreen for inhibitors of alpha-synuclein gene (SNCA) expression. actives 0.12% (n = 150,000). AID 1671193, 2021. Potency, µM (series often up to 57.1 µM), hits mostly cytotoxic. HEK-293-SNCA-luc viability, GF-AFC fluorescence, 24 h; note: nearly all actives have a fitted effect of over 30% in size
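Cytotoxicity counterscreen: after 24 h compound treatment of genome-edited SNCA-luciferase HEK-293 cells, live-cell protease substrate GF-AFC read by fluorescence after 30 min; activity scaled between DMSO (0%) and medium-only (-100%), curves Hill-fitted.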
HEK cytotox = Cytotoxic Profiling in HEK 293 Cell Line of Diverse Libraries Using Quantitative High-Throughput Screening; AID 1345083, 2018; actives 6.6% (n = 94,000); Potency, µM (top dose mostly 115 µM), usual class: inhibitors; HEK 293 viability, ATP luminescence (CellTiter-Glo), 48-72 h; note: nearly all actives have a fitted effect of over 60% in size
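Read-out: CellTiter-Glo ATP luminescence. Cells: HEK 293, 250 cells/well. Exposure: 48 or 72 hr, 37 degree Celsius.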
NPR1 antag = Natriuretic polypeptide receptor (hNpr1) antagonism - Primary qHTS | HEK293 hNpr1 GloSensor cGMP, ANP-stimulated luminescence | actives 1.6% (n = 76,000) | Atrial natriuretic peptide receptor 1 (Homo sapiens), P16066 | Potency, µM (series often up to 46.3 µM), most hits filed as inhibitors; calls by dose curve; note: nearly all actives have a fitted effect of over 60% in size
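HEK293 cells stably expressing human Npr1 and cGMP GloSensor pGS-40F, loaded 2 h with 2% GloSensor reagent, given compound 30 min at room temperature. Luminescence read before and 20 min after 0.1 nM hNppA.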
SNCA expr inh = Primary qHTS assay for inhibitors of alpha-synuclein gene (SNCA) expression. AID 1671194, 2021. HEK-293 SNCA-luciferase knock-in, luminescence, 24 h. Potency, µM (titrated, usually from 57.2 µM), hits mostly inhibitors. actives 0.17% (n = 140,000); note: nearly all actives have a fitted effect of over 45% in size
Of the large screens only hits and unclear results are named; the others gave an inactive call; ! = not confirmed by another sample. Hits are enriched below; roughly 7.4% of the tested compounds scored in any of these assays. Unless noted, calls come from the whole dose curve; as a rule, active = well fitted curve in the direction sought with a large enough effect; inconclusive = small, poorly fitted or top-dose-only effect, or another doubt; inactive = no such curve, though single readings can be large; an effect the other way counts as inactive or inconclusive.

Cc1noc2c(-c3cccnc3NC(C)C)cc(-c3ccccc3)nc12	NIH3T3 tox inconclusive, HEK cytotox inconclusive
O=C(NCCc1c[nH]c2ccccc12)[C@@H]1C[C@H]2C(=O)NCCCCCCN(C(=O)C3CC3)[C@H]2C1	NIH3T3 tox inconclusive, HEK cytotox inconclusive
COc1ccc(CN2Cc3cc(NC(=O)Cc4ccccc4)ccc3OC(C)C2=O)cc1 (stereo unspecified)	NIH3T3 tox inconclusive, HEK cytotox inconclusive
COc1ccc(-c2cnc3[nH]cc(CC(=O)N4CCNC(=O)C4)c3c2)cc1	NIH3T3 tox inconclusive
O=C(Cc1c[nH]c2ncc(-c3ccccc3)cc12)NCCN1CCOCC1	NIH3T3 tox inconclusive
COCCNC(=O)c1ccc2nnc(C3CCOCC3)n2c1	none (no result: FLuc inh, HEK293 viab, NPR1 antag, SNCA expr inh)
O=C(C1CCCC1)N1CCCC(C(=O)N2CCC(c3nc4ncccc4[nH]3)C2)C1 (stereo unspecified)	none (no result: FLuc inh, NPR1 antag)
Clc1ccc(-c2nnc([C@H]3CCN(Cc4c[nH]c5ccccc45)C3)o2)cc1	NIH3T3 tox 112µM, HEK cytotox inconclusive
O=C1NC(=NC2CCCC2)C2(CCN(Cc3cccnc3)C2)N1c1cc(F)cc(F)c1 (stereo unspecified)	NIH3T3 tox 32µM (no result: FLuc inh, NPR1 antag)
COc1ccc(C(=O)N2CCC(C(NC(=O)c3ccccc3C)C(=O)NC(C)C(C)C)CC2)cc1 (stereo unspecified)	HEK293 viab 20µM
O=C(NCC1CCOCC1)c1cnc2n[nH]c(-c3ccccc3)c2n1	NIH3T3 tox 79µM, HEK cytotox inconclusive, SNCA expr inh inconclusive
CCC1=C(C(=O)OC)C(c2cccc(C)c2)N2C(CC(=O)Nc3ccc(OC)cc3)=CSC2=N1 (stereo unspecified)	NIH3T3 tox inconclusive, HEK cytotox 40µM
CCCNC(=O)[C@@H]1Cc2cn(Cc3ccncc3)c3cccc(c23)[C@H](CC(C)C)N1	NIH3T3 tox 25.1µM, HEK293 viab inconclusive, HEK cytotox 31.6µM, NPR1 antag inconclusive, SNCA expr inh inconclusive
O=C(NCCc1ccccc1)C1CCN(C(=O)c2ccc(-c3cccs3)cc2)CC1	none (no result: FLuc inh, HEK293 viab, NPR1 antag, SNCA expr inh)
CCN(CC)C1CCOC2(CCN(C(=O)Nc3cccc(C)c3)CC2)C1 (stereo unspecified)	none (no result: FLuc inh, NPR1 antag)
CCOc1ccc(C(=O)NC2CCN(c3cnn(CCOC)c(=O)c3)CC2)cc1	none
COc1ccc(NC(=O)c2nc3sccn3c2-c2cccc(C(F)(F)F)c2)cc1	NIH3T3 tox inconclusive, HEK293 viab 22µM, HEK cytotox inconclusive (no result: FLuc inh, NPR1 antag)
Cc1noc(C)c1-c1cc2c(cc(C)n2C)c(NC2CCN(C)CC2)n1	NIH3T3 tox inconclusive, HEK cytotox inconclusive
O=[S+]([O-])(CCC(F)(F)F)N1CCC2(CC1)CC(c1cccc(C(F)(F)F)c1)=NO2	none (no result: FLuc inh, HEK293 viab, NPR1 antag, SNCA expr inh)
Cc1ccc(SC2CCN(Cc3cc4n(n3)CCNC4)CC2)cc1	NIH3T3 tox 14.1µM, HEK cytotox 14.1µM
O=C(NCc1ccc(F)cc1)c1ccnc(-c2nnc3ccc(Nc4ccccc4)nn23)c1	NIH3T3 tox 25µM, HEK293 viab inconclusive, HEK cytotox inconclusive, SNCA expr inh inconclusive
CC(=O)NC1CCCN(c2ccc3nnc(C4CC4)n3n2)C1 (stereo unspecified)	none (no result: FLuc inh, HEK293 viab, NPR1 antag, SNCA expr inh)
Cc1cccc(NC(=O)N2CC(Oc3cccc(-c4nc(C)no4)c3)C2)c1	NIH3T3 tox inconclusive, HEK cytotox inconclusive (no result: FLuc inh, NPR1 antag)
COCCn1cc2c3c(cccc31)CN(C(=O)c1cccc(C(F)(F)F)c1)CC2	NIH3T3 tox 31.6µM, HEK293 viab inconclusive, HEK cytotox inconclusive, SNCA expr inh inconclusive
COc1ccccc1-c1[nH]nc2ncc(C(=O)NCCc3ccccn3)nc12	NIH3T3 tox inconclusive, HEK293 viab inconclusive, HEK cytotox 63.1µM
CN(C)c1nccnc1OC1CCN(C(=O)c2ccn[nH]2)C1 (stereo unspecified)	FLuc inh 25.1µM
Cc1cc(C)n(Cc2ccc(C(=O)N3CCCCCC3c3nnc(-c4ccccc4)o3)o2)n1 (stereo unspecified)	NIH3T3 tox inconclusive, HEK cytotox inconclusive (no result: FLuc inh, NPR1 antag)
CNC(=O)c1cc(C2CC2)nc2c1c(C1CCCN([S+](=O)([O-])C(C)C)C1)nn2C (stereo unspecified)	none (no result: FLuc inh, HEK293 viab, NPR1 antag, SNCA expr inh)
Cc1nn2c(c1-c1ccnn1C(C)C)N(C(=O)COc1ccccc1C(N)=O)CCC2	NIH3T3 tox 28µM
CCOc1ccccc1NC(=O)NCCn1c(C)cnc1C1CC1	none (no result: FLuc inh, NPR1 antag)
Cc1ccsc1C(=O)N1CCCC2(CC1)CN(C)C(=O)O2 (stereo unspecified)	none (no result: FLuc inh, NPR1 antag)
O=C(Nc1ccc(Cl)cc1)c1ccc(Cn2ccn3nc4c(c3c2=O)CCCC4)cc1	HEK cytotox inconclusive
COc1ccc(C(=O)NC2CCN(Cc3cccc(-c4ccccc4OC)c3)CC2)cc1	NIH3T3 tox inconclusive, HEK cytotox 22µM (no result: FLuc inh, HEK293 viab, NPR1 antag, SNCA expr inh)
COc1cccc(S(=O)(=O)NCC2Cn3cccc3C(=O)N2C)c1 (stereo unspecified)	none
O=C(Cc1ccccn1)N1CCC(C(=O)N2CCC(c3nc4ncccc4[nH]3)CC2)CC1	none (no result: FLuc inh, NPR1 antag)
COc1ccc(-c2cn3c(n2)CO[C@@H](CNC(C)=O)C3)cc1	FLuc inh 45µM
CN1CCC(C(=O)N2CCC(n3c(=O)[nH]c4ccccc43)CC2)CC1	none (no result: FLuc inh, NPR1 antag)
CSc1ccc(CNC(=O)c2cc3c(=O)[nH]c(C)cn3n2)cc1	FLuc inh 13µM
Cc1noc2c(Nc3ccc(C(N)=O)cc3)cc(-c3cccnc3)nc12	NIH3T3 tox 20µM
O=C(NC1CCCN(c2cc(-c3ccc(F)cc3)[nH]n2)C1)c1ccc(C(F)(F)F)cc1 (stereo unspecified)	HEK cytotox inconclusive
O=C(NCCc1ccc(Cl)cc1)C1CCN(C(=O)c2ccc(-c3cccs3)cc2)CC1	NIH3T3 tox inconclusive, HEK cytotox 44.7µM (no result: FLuc inh, HEK293 viab, NPR1 antag, SNCA expr inh)
